HCMV inh: qHTS Assay for inhibitors of the human cytomegalovirus (HCMV). 410,000 tested, 4.5% active. AID 1259415, 2018. HFF cells, HCMV-luciferase reporter, 72 h; stronger effect = lower value. activity change, negative = inhibition, % at 57.5 µM; in the data active means activity change below about -60%; inconclusive means no clear call, values can overlap the other calls; inactive means above about -39%
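Two-dose cell screen: HFF monolayers treated with compounds and infected with luciferase-expressing HCMV at 1 PFU/cell, 72 h at 37C, then lysed for luciferase measurement.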
FMDV inh: High Throughput Screening for Foot and Mouth Disease Virus Antivirals; FMDV antiviral cell-based qHTS; Potency, µM (doses to about 57.9 µM), for inactives: top-dose activity change, negative = inhibition, actives largely listed as inhibitors; 410,000 tested, 1.2% active; AID 1159524, 2015; calls by dose curve; tested in HEK293T cells; further: read-out not given here; potency means the concentration at half of the fitted maximal effect; nearly all actives have a fitted effect of over 45% in size
AmpC inh no detg: qHTS Inhibitors of AmpC Beta-Lactamase (assay without detergent). P00811. AmpC nitrocefin hydrolysis, absorbance 480 nm, 0.0001% Triton. Potency, µM (titrated, usually from 57.1 µM), for the others: top-dose activity change, negative = inhibition, most hits filed as inhibitors. 330,000 tested, 0.52% active. AID 485341, 2010;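 further: potency means the concentration at half of the fitted maximal effect; plate controls were no compound for no effect and no enzyme for full effect; nearly all actives have a fitted effect of over 20% in size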
Target sequence (P00811 whole entry, looked up): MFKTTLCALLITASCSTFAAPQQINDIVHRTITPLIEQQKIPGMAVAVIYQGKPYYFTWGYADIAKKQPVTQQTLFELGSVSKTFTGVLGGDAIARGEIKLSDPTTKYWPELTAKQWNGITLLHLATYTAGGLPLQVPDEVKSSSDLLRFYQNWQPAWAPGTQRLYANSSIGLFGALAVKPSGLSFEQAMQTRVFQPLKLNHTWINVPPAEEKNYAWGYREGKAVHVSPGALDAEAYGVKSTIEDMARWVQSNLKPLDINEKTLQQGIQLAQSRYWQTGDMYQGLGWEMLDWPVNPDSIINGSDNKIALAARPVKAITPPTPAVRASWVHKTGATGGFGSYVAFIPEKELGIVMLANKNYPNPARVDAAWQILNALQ
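20 mM phosphate pH 7.0 + 0.01% (detergent screen) or 0.0001% Triton X-100; 5.3 nM AmpC reagent; cpd preinc 15 min RT; nitrocefin (800 uM stock) to start; A480 q20 s × 4 min; Activity was normalised to no-enzyme and no-compound control wells.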
AmpC inh detg: qHTS Inhibitors of AmpC Beta-Lactamase (assay with detergent). AID 485294, 2010. P00811. Potency, µM (series often up to 114 µM), without a hit: top-dose activity change, negative = inhibition, most hits filed as inhibitors. 370,000 tested, 0.041% active. AmpC hydrolysis of nitrocefin, absorbance 480 nm, 0.01% Triton;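 further: potency means the concentration at half of the fitted maximal effect; 0% = no-compound wells and -100% = no-enzyme wells; nearly all actives have a fitted effect of over 25% in size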
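20 mM phosphate pH 7.0 + 0.01% (detergent screen) or 0.0001% Triton X-100; 5.3 nM AmpC reagent; cpd preinc 15 min RT; nitrocefin (800 uM stock) to start; A480 q20 s × 4 min; Activity was normalised to no-enzyme and no-compound control wells.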
HCV inh: qHTS Assay for Inhibitors of Hepatitis C Virus (HCV) | Huh7.5.1 HCVcc-Cre infection, luciferase reporter, 44 h | Potency, µM (highest dose often 41.8 µM), for the others: at the highest dose activity change, negative = inhibition, usual class: inhibitors | 340,000 tested, 3.4% active | AID 651820, 2012; further: potency means the concentration at half of the fitted maximal effect
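Whole-lifecycle infectious HCVcc-Cre system; cells 1,000/well, compound then virus (~0.5 moi) added 4 h after plating, 44 h culture. Luciferase read 15 sec following 15 min substrate incubation, room temp.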
An asterisk follows results filed as active; [ ] = remark or other dose. A selection: hits, their analogues and other compounds. The true share with any hit is near 7.3%. Unless noted, the call rests on the fitted dose curve; in most records, active means well fitted curve in the direction sought with a large enough effect; inconclusive means small, poorly fitted or top-dose-only effect, or another doubt; inactive means no such curve, though single readings can be large; an effect the other way counts as inactive or inconclusive. Unless noted, on the % scale 0 is the no-effect control and ±100 the full control effect.

What do the screens show for `COc1ccc(NC(=S)Nc2ccccc2)cn1`?
HCMV inh: -15.0; FMDV inh: -21.4%; AmpC inh no detg: -11.9%; AmpC inh detg: -13.6%; HCV inh: -1.9%

How did O=C(Nc1ccc(F)cc1)c1nc[nH]c1C(=O)Nc1ccc([N+](=O)[O-])cc1 do in these assays?
HCMV inh: -60.8*; FMDV inh: -21.1%; AmpC inh no detg: -33.4%; AmpC inh detg: -3.1%; HCV inh: 6.1%

How did c1ccc2c(NCCCN3CCOCC3)c3ccccc3nc2c1 do in these assays?
HCMV inh: -101.6*; AmpC inh no detg: -18.8%; AmpC inh detg: 4.7%

What do the screens show for `CCOC(=O)C1(C(=O)OCC)COC(=O)C1CN1Cc2cc3ccccc3nc2C1` (stereo unspecified)?
HCMV inh: 141.9; FMDV inh: 28.2µM*

How did CCOc1ccc(S(=O)(=O)NC(C)(C)C)cc1-c1nc2c(C(C)(C)C)nn(C)c2c(=O)[nH]1 do in these assays?
HCMV inh: -36.7; AmpC inh no detg: 86.4%; AmpC inh detg: -12.4%; HCV inh: 7.08µM*

Results for O=S(=O)(c1ccc2c(c1)OCCO2)N1CCC(c2nc3ccc(Cl)cc3[nH]2)CC1 ?
HCMV inh: -95.7*; FMDV inh: 14.1µM*; AmpC inh no detg: -16.4%; AmpC inh detg: 3.7%; HCV inh: inconclusive

How did O=C(N[C@@H](Cc1ccccc1)C(=O)CCl)OCc1ccccc1 do in these assays?
HCMV inh: -90.0*; FMDV inh: 31.6µM*; AmpC inh no detg: -18.8%; AmpC inh detg: -14.3%; HCV inh: inconclusive

How did Cc1cc(NC(=O)CCCSc2nc(-c3ccco3)cc(C(F)(F)F)n2)n(-c2ccccc2)n1 do in these assays?
HCMV inh: -6.0; FMDV inh: inconclusive; AmpC inh no detg: 99.4%; AmpC inh detg: inconclusive; HCV inh: 11.2µM*

How did O=C(N/N=C/c1c[nH]c2ccccc12)c1ccc(Br)cc1 do in these assays?
HCMV inh: 73.0; FMDV inh: 10.9%; AmpC inh no detg: 20µM*; AmpC inh detg: -11.1%; HCV inh: 29.3%

What do the screens show for `CNC(=S)N/N=C/c1cn(Cc2ccc(F)cc2)c2ccccc12`?
HCMV inh: 23.1; FMDV inh: inconclusive; AmpC inh no detg: -46.0%; AmpC inh detg: inconclusive; HCV inh: 31.6µM*

What do the screens show for `CCN(CC)S(=O)(=O)c1ccc2c(c1)CC(C(=O)N1CCCC1)N2C(C)=O` (stereo unspecified)?
HCMV inh: 58.2; FMDV inh: -6.0%; AmpC inh no detg: -3.1%; AmpC inh detg: 7.2%; HCV inh: 16.3%

Results for O=S(=O)(c1ccc2c(c1)OCCO2)N1CCC(c2nc3ccccc3[nH]2)CC1 ?
HCMV inh: 3.2; FMDV inh: inconclusive; AmpC inh no detg: -28.3%; AmpC inh detg: 3.0%; HCV inh: 3.8%

What do the screens show for `CN=c1scc(-c2cccs2)n1/N=C/c1ccc(O)c(O)c1O`?
HCMV inh: 12.0; FMDV inh: 10µM*; AmpC inh no detg: inconclusive; AmpC inh detg: 3.6%; HCV inh: -14.1%

Results for CCOC(=O)c1cccn1C1C(=O)N(Cc2ccc(C(C)C)cc2)c2c(F)cccc21 (stereo unspecified) ?
HCMV inh: -34.7

What do the screens show for `CC(C)CC(=O)Nc1ccnn1C1CCN(C(=O)c2ccc(F)cc2Cl)CC1`?
HCMV inh: -22.1; FMDV inh: 16.2%; AmpC inh no detg: 1.6%; AmpC inh detg: -6.4%; HCV inh: 10.6%

What do the screens show for `C/C(=N\NC(=O)c1cc(-c2cccnc2)nc2ccccc12)c1ccc(O)cc1O`?
HCMV inh: -93.5*; FMDV inh: -14.5%; AmpC inh no detg: -10.6%; AmpC inh detg: -4.2%; HCV inh: 3.98µM*

Results for Cc1cc(C)cc(-n2c(-c3ccccc3)c(C)n3c4c(=O)n(C)c(=O)n(C)c4nc23)c1 ?
HCMV inh: -0.4; FMDV inh: -23.4%; AmpC inh detg: -7.2%

Results for CCOC(=O)c1ccccc1NC(=O)N1CCCN(S(=O)(=O)c2ccc3c(ccn3CC)c2)CC1 ?
HCMV inh: 7.9; FMDV inh: -23.8%; AmpC inh detg: 14.8%

What do the screens show for `Cc1c(Cl)cccc1NC(=O)CNS(=O)(=O)c1cccs1`?
HCMV inh: -10.9; FMDV inh: 4.0%; AmpC inh detg: 5.7%

What do the screens show for `CN(C(=O)c1nc(-c2cccc(F)c2)n2c1CCCCC2)c1ccccc1F`?
HCMV inh: -61.9*; FMDV inh: -12.6%; AmpC inh detg: 19.4%

Results for COc1ccc(S[C@]2(c3nc(C)no3)CC(=O)N(C(=O)c3ccccc3)[C@@H]2c2ccc(OC)cc2)cc1 ?
HCMV inh: -8.6

How did CC1CN=C(c2cc(Cl)c(N)c(Cl)c2)c2c3ccc(C(F)(F)F)cc3nn21 (stereo unspecified) do in these assays?
HCMV inh: 63.3

What do the screens show for `Cc1ccc(S(=O)(=O)c2nc(S(C)(=O)=O)sc2N2CCCCC2C)cc1` (stereo unspecified)?
HCMV inh: -75.2*; FMDV inh: -9.7%; AmpC inh no detg: 21.8%; AmpC inh detg: 2.3%; HCV inh: 5.3%

Results for c1ccc(-n2cc(CN3CCCC(CN4CCCC4)C3)c(-c3ccc4c(c3)OCO4)n2)cc1 (stereo unspecified) ?
HCMV inh: inconclusive; FMDV inh: -8.4%; AmpC inh no detg: 73.0%; AmpC inh detg: 2.3%; HCV inh: 12.6µM*

Results for O=C(NCC1CCCN1S(=O)(=O)c1cccs1)c1cccc([N+](=O)[O-])c1 (stereo unspecified) ?
HCMV inh: -20.1; FMDV inh: -8.8%; AmpC inh no detg: -39.5%; AmpC inh detg: -19.5%; HCV inh: 7.3%[8.37 µM]

Results for COc1cccc(Nc2nc(C(N)CCc3ccccc3)cs2)n1 (stereo unspecified) ?
HCMV inh: -12.0; FMDV inh: -12.9%

Results for COc1cccc(CN2CCc3nnc(CCc4ccccc4)n3CC2)c1OC ?
FMDV inh: -5.7%

Results for CC1(C)CC(=O)C(C=NCCN2CCN(CC(=O)Nc3ccc(Cl)cc3)CC2)=C(O)C1 ?
HCMV inh: -8.4; FMDV inh: -12.9%; AmpC inh no detg: -1.0%; AmpC inh detg: -18.9%; HCV inh: 12.6µM*

Results for CSc1ccc(CCNC(=O)c2cc(-c3ccccc3)c(N3CCOCC3)s2)cc1 ?
HCMV inh: inconclusive; FMDV inh: -11.0%; AmpC inh no detg: -46.9%; AmpC inh detg: -7.8%; HCV inh: inconclusive

Screening results: PubChem, National Center for Advancing Translational Sciences (NCATS)
